Source: PubChem BioAssay (NCATS)
Records with an inconclusive call do not appear. Entries that show only a call come without a potency. Calls of active or inactive are those of the source. Calls come from the whole dose curve; as a rule, active = well fitted cell-killing curve with a large enough effect; inconclusive = small, poorly fitted or top-dose-only effect; inactive = flat fitted curve, though single readings scatter.

Assay: Cell Viability - LYMP2-002 (AID 977);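 note: compound exposure lasted 24 h at 37 °C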
Settings: LYMP2-002 lymphoblastoid cell viability, qHTS; series mostly up to 92.2 µM
Text: NIH Chemical Genomics Center [NCGC]
NIH Molecular Libraries Screening Centers Network [MLSCN]
National Institutes of Environmental Health Sciences [NIEHS]
National Toxicology Program [NTP]
We have developed a 1536-well cell-based assay for quantitative high throughput screening (qHTS) against a number of cell lines to determine in vitro cytotoxicity of small molecules. This particular assay uses a human lymphoblastoid cell line (LYMP2-002) purchased from Coriell Institute for Medical Research.
NCGC Assay Protocol Summary:
The CellTiter-Glo luminescent cell viability assay (Promega) is a homogeneous method to measure the number of viable cells in culture. The end point readout of this assay is based on quantitation of intracellular ATP, an indicator of metabolic activity, using the luciferase reaction. Luciferase catalyzes the oxidation of beetle Luciferin to oxyluciferin and light in the presence of ATP. The luminescent signal is proportional to amount of ATP present.
Using the CellTiter-Glo luminescent cell viability assay, the amount of cellular ATP was measured in the lymphoblastoid cell line with complete culture medium following compound treatment for 24 hours. The assay was performed in opaque white Kalypsys 1536-well plates. In the screen, tetraoctylammonium bromide was used as positive control. Library compounds were measured for their ability to cause acute toxicity in the cell line, as reflected by a decrease in intracellular ATP levels, in a concentration-dependent manner. […] AC50 values were determined from concentration-response data modeled with the standard Hill equation.
qHTS protocol for CellTiter Glo lymphoblastoid cellular assay
[Step] [Parameter] [Value] [Description]
1. Reagent; 5 uL; 2500 lymphoblastoid cells/well
2. Time; 5 hr; 37 C incubation
4. Controls; 23 nL; Tetraoctylammonium bromide 6.4pM to 92 uM
5. Time; 24 hr; 37 C incubation
6. Reagent; 5 uL; CellTiter Glo reagent
7. Time; 30 min; Room Temperature
8. Detection; Luminescence; Viewlux plate reader
Keywords: cell viability, cytotoxicity, lymphoblastoid cell line, luminescence, NTPHTS, NTPHTS_NCGC, NIEHS, DSSTox, MLSMR, MLSCN, NIH Roadmap, qHTS, NCGC
Potency is the fitted concentration of half-maximal effect.

Row | SMILES | Potency
1 | O=C(O)Cc1cccc2ccccc12 | inactive
2 | O=c1[nH]cnc2c1ncn2[C@H]1CC[C@@H](CO)O1 | inactive
3 | CCCNC(=O)NS(=O)(=O)c1ccc(Cl)cc1 | inactive
4 | CC(=O)O[C@]1(C(C)=O)CC[C@H]2[C@@H]3C=C(Cl)C4=CC(=O)[C@@H]5C[C@@H]5[C@]4(C)[C@H]3CC[C@@]21C | inactive
5 | CCn1cc(C(=O)O)c(=O)c2ccc(C)nc21 | inactive
6 | O=c1c(O)c(-c2ccc(O)cc2)oc2cc(O)cc(O)c12 | inactive
7 | O=c1c(-c2ccc(O)cc2)coc2cc(O)ccc12 | inactive
8 | O=C1NC(=O)C(c2ccccc2)(c2ccccc2)N1 | inactive
9 | CCCCC1C(=O)N(c2ccccc2)N(c2ccccc2)C1=O | inactive
10 | CC(=O)c1ccc(S(=O)(=O)NC(=O)NC2CCCCC2)cc1 | inactive
11 | CC/C(=C(\c1ccccc1)c1ccc(OCCN(C)C)cc1)c1ccccc1 | 39.8 µM (active)
12 | CN(C)CCC(c1ccccc1)c1ccccn1 (configuration not stated) | inactive
